The OligoGym collection
Further: reference of the scale not given here.

These sequences were tested against CBL (assay: pooled miR-30 sensor sort-seq; sequence = guide strand). Settings: shRNA.
ATCTTGACAAGATAGTACGGAG gave a sensor-assay potency score (higher = more potent) of -1.09.
TTTCTTCATCAAATTCTCCATA was tested, and the sensor-assay potency score (higher = more potent) was -0.795.
TCACCATCCAGAGACAACCAGC was tested, and the sensor-assay potency score (higher = more potent) was -1.24.
TGTTGTAGGATCACCATCCAGA showed a sensor-assay potency score (higher = more potent) of 0.05.
TGAGGGAACACATACTCGCTGC was tested, and the sensor-assay potency score (higher = more potent) was -0.456.
With ATACGTACAGCTATCAATCTGC the sensor-assay potency score (higher = more potent) was 0.514.
Sequence TTGAGGGAACACATACTCGCTG has a sensor-assay potency score (higher = more potent) of -0.612.
For TATCTTGACAAGATAGTACGGA, the sensor-assay potency score (higher = more potent) was 0.0663.
With TTCAGAGTTGATTCTCCGCGGG the sensor-assay potency score (higher = more potent) was -0.689.
Sequence TTTGGGTTCTGACACAACCGCA has a sensor-assay potency score (higher = more potent) of -1.29.
For TACAGCTATCAATCTGCTGGTC, the sensor-assay potency score (higher = more potent) was -0.313.
In the case of TTGCTTAGTTTTCTTCATCAAA, the sensor-assay potency score (higher = more potent) is reported as -1.12.
In the case of TTTATTGTGAGGGATTGTCTGG, the sensor-assay potency score (higher = more potent) is reported as -0.649.
Sequence TTTGTGAATGAATTTCTGGAGC has a sensor-assay potency score (higher = more potent) of -0.665.
For TTACATAGTTGGAATGTGGAGC, the sensor-assay potency score (higher = more potent) was 0.417.

These sequences were tested against CBR1 in the same assay as above. Settings: shRNA.
With TTATTAGAGGGAGTAATTCTGT the sensor-assay potency score (higher = more potent) was -0.254.
AATTCTGTGCACACATCTCGGG gave a sensor-assay potency score (higher = more potent) of -0.452.
In the case of TAAGAGATCATTTTTTTTCTTA, the sensor-assay potency score (higher = more potent) is reported as 0.534.
For TCTGTGCACACATCTCGGGTAC, the sensor-assay potency score (higher = more potent) was -0.133.
In the case of TTTGTTTTCATCGTCACTTCAG, the sensor-assay potency score (higher = more potent) is reported as 0.571.
With ATTCTGTGCACACATCTCGGGT the sensor-assay potency score (higher = more potent) was -0.951.
For TTCAGGAGGATCTTGTCCCCTT, the sensor-assay potency score (higher = more potent) was -0.643.
Work on TATGACATTGTAAATGCCCTTT yielded a sensor-assay potency score (higher = more potent) of -0.242.
With TTGAATATGAAAGGGTGTGGGA the sensor-assay potency score (higher = more potent) was 0.163.
For TTCAGCTTGAATATGAAAGGGT, the sensor-assay potency score (higher = more potent) was 0.264.
With TCATCGTCACTTCAGCTTGAAT the sensor-assay potency score (higher = more potent) was -1.32.
TTACGTAGTCAACTGAGTGCGT gave a sensor-assay potency score (higher = more potent) of 0.669.
TTGTTTTCATCGTCACTTCAGC was tested, and the sensor-assay potency score (higher = more potent) was -0.315.
Sequence TATTAGAGGGAGTAATTCTGTG has a sensor-assay potency score (higher = more potent) of -0.602.
Work on TTCTGTGCACACATCTCGGGTA yielded a sensor-assay potency score (higher = more potent) of 0.677.
For TTAGTAGTACATTAGTGAGTGC, the sensor-assay potency score (higher = more potent) was -0.244.
For ATCGTCGATGTCCAGCTGGTGG, the sensor-assay potency score (higher = more potent) was -1.35.
TAATTCTGTGCACACATCTCGG showed a sensor-assay potency score (higher = more potent) of -0.638.
In the case of TCAGTGATGGTCTCACTGCGGA, the sensor-assay potency score (higher = more potent) is reported as -1.01.
For TTCTCTGAAACAAATTGTCCAT, the sensor-assay potency score (higher = more potent) was -0.572.
With TCAATTAGTAGTACATTAGTGA the sensor-assay potency score (higher = more potent) was 0.828.
For TAGTACATTAGTGAGTGCTAAT, the sensor-assay potency score (higher = more potent) was -1.35.
In the case of TCTCTGAAACAAATTGTCCATG, the sensor-assay potency score (higher = more potent) is reported as -1.29.
Sequence TTTTCATCGTCACTTCAGCTTG has a sensor-assay potency score (higher = more potent) of -0.702.
